FAS-TE inh: inhibitors of human fatty acid synthase thioesterase domain | P49327 | recombinant FAS-TE, OMFH fluorogenic substrate, fluorescence endpoint | inhibition, % at 15 µM | 360,000 tested, 0.67% active;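 active means compounds whose normalised, plate-corrected inhibition of enzyme fluorescence in the single-dose primary screen is 50% or more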;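 further: 0% = DMSO with enzyme and 100% = substrate without enzyme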
Target sequence (P49327 whole entry, looked up, the tested form may be a part): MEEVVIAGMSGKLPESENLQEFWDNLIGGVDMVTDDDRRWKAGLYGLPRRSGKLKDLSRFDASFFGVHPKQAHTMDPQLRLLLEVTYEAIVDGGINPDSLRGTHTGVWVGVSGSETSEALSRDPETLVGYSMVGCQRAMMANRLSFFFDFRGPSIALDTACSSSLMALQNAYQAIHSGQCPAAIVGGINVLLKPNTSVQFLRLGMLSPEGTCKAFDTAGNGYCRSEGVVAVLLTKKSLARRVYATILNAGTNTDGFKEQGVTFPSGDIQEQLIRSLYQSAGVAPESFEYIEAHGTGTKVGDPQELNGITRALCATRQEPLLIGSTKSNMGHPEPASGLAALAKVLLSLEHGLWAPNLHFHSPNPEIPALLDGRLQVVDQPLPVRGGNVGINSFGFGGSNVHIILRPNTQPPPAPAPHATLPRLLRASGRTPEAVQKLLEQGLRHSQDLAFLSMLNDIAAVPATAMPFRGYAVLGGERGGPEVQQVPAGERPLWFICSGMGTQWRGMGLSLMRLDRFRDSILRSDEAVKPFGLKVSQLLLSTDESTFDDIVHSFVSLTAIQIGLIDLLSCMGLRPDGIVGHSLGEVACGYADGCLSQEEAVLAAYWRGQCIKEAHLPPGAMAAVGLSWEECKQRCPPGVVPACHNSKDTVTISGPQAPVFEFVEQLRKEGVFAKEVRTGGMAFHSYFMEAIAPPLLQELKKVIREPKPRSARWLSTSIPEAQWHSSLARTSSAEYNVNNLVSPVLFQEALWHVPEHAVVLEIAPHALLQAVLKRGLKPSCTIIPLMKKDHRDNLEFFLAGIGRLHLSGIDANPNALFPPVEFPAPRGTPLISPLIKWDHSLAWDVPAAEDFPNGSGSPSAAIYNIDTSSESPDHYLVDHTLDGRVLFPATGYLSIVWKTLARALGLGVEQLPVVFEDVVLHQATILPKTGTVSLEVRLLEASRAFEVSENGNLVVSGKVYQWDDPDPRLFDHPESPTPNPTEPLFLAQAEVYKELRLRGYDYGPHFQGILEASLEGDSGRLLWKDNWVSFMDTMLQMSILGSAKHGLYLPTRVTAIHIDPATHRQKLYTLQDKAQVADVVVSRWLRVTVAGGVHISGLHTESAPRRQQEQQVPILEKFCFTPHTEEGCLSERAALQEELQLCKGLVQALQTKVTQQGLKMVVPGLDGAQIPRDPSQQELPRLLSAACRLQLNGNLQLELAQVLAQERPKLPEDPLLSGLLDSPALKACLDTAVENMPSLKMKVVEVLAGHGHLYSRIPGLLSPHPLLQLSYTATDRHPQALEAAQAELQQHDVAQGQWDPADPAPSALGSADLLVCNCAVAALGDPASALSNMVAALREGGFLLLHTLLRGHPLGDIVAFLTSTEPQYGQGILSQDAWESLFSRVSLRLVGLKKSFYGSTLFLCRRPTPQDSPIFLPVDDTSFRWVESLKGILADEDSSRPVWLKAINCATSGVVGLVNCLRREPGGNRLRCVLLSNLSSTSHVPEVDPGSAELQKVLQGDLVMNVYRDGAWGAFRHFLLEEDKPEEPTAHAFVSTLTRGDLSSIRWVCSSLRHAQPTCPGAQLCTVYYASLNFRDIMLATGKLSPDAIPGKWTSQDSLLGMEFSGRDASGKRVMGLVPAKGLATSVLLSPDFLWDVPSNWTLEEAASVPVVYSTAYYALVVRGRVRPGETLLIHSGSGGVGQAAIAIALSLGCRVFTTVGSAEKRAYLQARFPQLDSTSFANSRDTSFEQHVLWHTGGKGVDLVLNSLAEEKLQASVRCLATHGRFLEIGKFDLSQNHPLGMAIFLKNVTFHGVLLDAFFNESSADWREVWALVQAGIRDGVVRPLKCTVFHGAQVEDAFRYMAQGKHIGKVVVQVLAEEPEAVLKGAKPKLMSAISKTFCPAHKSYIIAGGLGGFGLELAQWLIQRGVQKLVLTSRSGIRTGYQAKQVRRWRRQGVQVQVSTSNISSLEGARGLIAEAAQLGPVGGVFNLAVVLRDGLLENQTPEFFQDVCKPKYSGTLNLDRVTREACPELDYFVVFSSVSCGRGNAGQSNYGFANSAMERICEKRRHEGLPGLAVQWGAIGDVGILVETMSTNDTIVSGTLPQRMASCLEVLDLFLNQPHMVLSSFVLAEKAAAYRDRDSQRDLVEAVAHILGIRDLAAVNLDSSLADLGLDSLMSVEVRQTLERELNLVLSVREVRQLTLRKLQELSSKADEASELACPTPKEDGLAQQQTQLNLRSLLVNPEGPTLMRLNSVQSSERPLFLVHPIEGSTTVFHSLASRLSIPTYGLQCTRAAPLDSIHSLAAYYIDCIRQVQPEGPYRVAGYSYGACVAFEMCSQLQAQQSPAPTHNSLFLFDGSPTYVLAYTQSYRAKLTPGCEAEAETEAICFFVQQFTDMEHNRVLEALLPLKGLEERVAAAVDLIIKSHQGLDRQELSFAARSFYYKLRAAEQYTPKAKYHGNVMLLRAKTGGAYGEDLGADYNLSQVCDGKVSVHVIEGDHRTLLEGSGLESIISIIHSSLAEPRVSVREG
ADAM10 inh: inhibits human ADAM10; inhibition, % at 7 µM; recombinant ADAM10, EDANS/DABCYL FRET peptide cleavage, 3 h; O14672; 370,000 tested, 0.62% active;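 active means inhibition above a per-campaign cutoff equal to the mean of compounds falling between control-based bounds plus 3 SD, cut at about 20% in these data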;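 further: 0% = DMSO wells while the 100% control is not disclosed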
ADAM17 inh: inhibitors of human ADAM17; P78536; recombinant ADAM17, EDANS/DABCYL FRET peptide cleavage; inhibition, % at 6.95 µM; 370,000 tested, 0.83% active;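 active means inhibition above the mean of compounds lying between control limits plus 3 SD, set per campaign, cut at about 8.5% in these data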;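 further: 0% = DMSO-only wells as the low control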
aDG glyco up: alpha-DG glycosylation activation; activation, % at 10 µM; 360,000 tested, 0.22% active; Pro5-aDG cells, alpha-DG glycosylation AlphaScreen (IIH6); 0% Pro5, 100% B10-LARGE cell signal; AID 624168;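 active means activation of at least 8% versus controls, or a plate z-score of at least 8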;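 further: Pro5 are CHO cells carrying HIG-tagged alpha-DG that lacks glycosylation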
NR3A LBD binder: NR3A (human) ligand-binding domain modulation; NR3A LBD differential scanning fluorimetry, Tm shift; 0% = protein alone, 100% = glycine-bound protein; Tm shift relative to glycine control, % at 25 µM; 340,000 tested, 2.5% active; AID 1259313;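 active means melting temperature shift of at least 10% of the positive control shift, at one fixed dose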
ADAM10 counter: counter-screen for ADAM17 exosite inhibitors: inhibitors of human ADAM10; shares compounds with ADAM17 inh; recombinant ADAM10, EDANS/DABCYL FRET peptide cleavage, 3 h; inhibition, % at 6.95 µM; 2,900 tested, 47% active; AID 743256;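 active means mean inhibition over the triplicate runs exceeds the activity threshold set in the earlier primary screen, cut at about 20% in these data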;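 further: 0% = DMSO wells and 100% = marimastat wells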
ADAM17 confirm: confirmation of inhibitors of human ADAM17; shares compounds with ADAM17 inh; recombinant ADAM17, EDANS/DABCYL QFRET peptide cleavage; inhibition, % at 6.95 µM; 2,900 tested, 65% active; AID 743257;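 active means mean inhibition across replicates above the hit cutoff set in the primary screen, cut at about 8.5% in these data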;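 further: 0% = DMSO wells and 100% = marimastat wells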
* marks the source's active call; other numbers are inactive results; · = no result shown. A selection: hits, their analogues and other compounds. The true share with any hit is near 4%.

SMILES	FAS-TE inh	ADAM10 inh	ADAM17 inh	aDG glyco up	NR3A LBD binder	ADAM10 counter	ADAM17 confirm
CC12CCC(=O)N1C(C(=O)Nc1nc3ccccc3s1)CS2 (stereo not given)	-6	-15	3	0	-2	·	·
COc1ccc(NC(=O)C(c2ccc(C)cc2)N(C)C(=O)Cc2cccs2)cc1 (stereo not given)	12	7	9.0*	1	-2	2	6
C=CCC[C@@H](Cc1ccc(F)cc1)C(=O)OC[C@@H](C)NC(=O)[C@@H](CC=C)CC(=O)N[C@H](CO)Cc1ccccc1	20	6	5	0	-2	·	·
CCCCN(C(=O)C1CC(=O)N(c2ccc(C)cc2)C1)c1c(N)n(CCC)c(=O)[nH]c1=O (stereo not given)	-5	-1	11*	0	-1	-5	-2
C[C@]12CCC(=O)C=C1CC[C@@H]1[C@@H]2[C@@H](O)C[C@@]2(C)[C@H]1CC[C@]2(O)C(=O)COC(=O)CCC(=O)O	-7	3	8.8*	0	1	4	3
CCCCN(CCCC)CCNC(=O)c1cn(C)c2ccc(S(=O)(=O)N3CCCC3)cc2c1=O	-14	-5	9.4*	0	-2	-6	2
CCCCCCCCNc1ncnc2ccccc12	12	·	·	4	-40	·	·
CCOC(=O)C(=O)NCC(c1cccs1)S(=O)(=O)c1ccc(C)cc1 (stereo not given)	-6	-4	2	0	0	·	·
C=CCn1c(CCNC(=O)c2ccccc2F)nnc1SCC(=O)Nc1nc2ccccc2s1	-1	-3	-7	0	0	·	·
CCOc1ccc(Br)cc1C(=O)N/N=C/c1ccccn1	0	-1	-5	0	1	·	·
Cc1ccccc1OCC(=O)OCC(=O)c1ccc(OC(=O)c2ccccc2)cc1	22	-5	-3	0	0	·	·
O=C(Nc1cccc(S(=O)(=O)N2CCOCC2)c1)c1ccc(Cl)c([N+](=O)[O-])c1	37	1	6	0	0	·	·
CCOC(=O)N1CCN(C(=O)CN(Cc2ccc(Cl)cc2)S(=O)(=O)c2ccccc2)CC1	5	3	0	0	-3	·	·
Nc1nc(CSC(=S)N2CCOCC2)nc(Nc2ccccc2)n1	-6	-3	-3	0	-1	·	·
COc1ccc(-c2csc(NC(=S)NC(=O)c3ccco3)n2)cc1	-7	3	-1	0	0	·	·
CC(=O)N1c2ccc(C)cc2Sc2c1ccc1ccccc21	25	18	12*	0	-6	16	9.0*
CCCCN(CCCC)S(=O)(=O)c1ccc(NC(=O)c2cccs2)cc1	31	16	12*	0	8	32*	16*
O=S1(=O)CCN(Cc2ccc(Cl)cc2)CC1	-5	13	9.2*	0	-2	-8	1
Cc1ccc(CNC(=O)C(=O)NCC2OCCCN2S(=O)(=O)c2cccs2)cc1 (stereo not given)	0	4	11*	0	10	-2	0
COc1ccc(CC(=O)Nc2ccc3c(c2)OC2(CCCC2)O3)c(OC)c1	16	-3	11*	0	·	10	8
O=C(COC(=O)C12CC3CC(CC(O)(C3)C1)C2)Nc1ccc(OC(F)F)cc1	-3	-6	0	0	8	·	·
C=C(C)CNC(=S)NNC(=O)c1ccncc1	-7	-6	-6	0	-4	·	·
Cc1ccc(CNC(=O)C(=O)NCCC2CCCCN2S(=O)(=O)c2ccc(C)cc2)cc1 (stereo not given)	25	19	13*	0	-1	6	2
CC(=O)c1cccc(NC(=O)COC(=O)CCC(=O)c2ccc(F)cc2)c1	1	-3	8.9*	0	-2	0	4
Cc1cccc(N2CCN(C(=O)CNC(=O)C3CCCCC3)CC2)c1C	0	-3	-6	1	0	·	·
